Bioassay records as filed in PubChem.
Mito fusion yeast = qHTS Assay for Small Molecule Inhibitors of Mitochondrial Division or Activators of Mitochondrial Fusion | S. cerevisiae fusion-defective mutant growth rescue, CellTiterGlo 48 h | AID 485298, 2010 | 0.23% of 320,000 active | Potency, µM (doses to about 46.1 µM), hits mostly activators; further: nearly all actives have a fitted effect of over 45% in size
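Luminescent cell viability in 1536-well qHTS format served as the measure of rescued growth in ts fusion-mutant S. cerevisiae cultured on non-fermentable YPEG for 48 hours at 37C.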
HEK293 tox = qHTS of GLP-1 Receptor Inverse Agonists: Cytotox Screen. 0.13% of 410,000 active. HEK293 cAMP-luciferase reporter cells, luminescence, 24 h. Potency, µM (doses to about 38.3 µM), usual class: inhibitors;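 further: loss of luciferase light is scored as toxicity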
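MLSMR compounds, 24 hr on cells at 37 deg C/5% CO2; luminescence after luciferase reagent (12 min RT). Inhibition counted as the undesired cytotoxic outcome.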
GLP-1R inv ag = qHTS of GLP-1 Receptor Inverse Agonists (Inhibition Mode); HEK293 GLP-1R CRE-luciferase, luminescence, 24 h; GLP-1R form is constitutively active; 1.6% of 410,000 active; Potency, µM (titrated, usually from 38.3 µM), most hits filed as inhibitors; Glucagon-like peptide 1 receptor (Homo sapiens), P43220; further: nearly all actives have a fitted effect of over 55% in size
Target sequence (P43220 whole entry, looked up): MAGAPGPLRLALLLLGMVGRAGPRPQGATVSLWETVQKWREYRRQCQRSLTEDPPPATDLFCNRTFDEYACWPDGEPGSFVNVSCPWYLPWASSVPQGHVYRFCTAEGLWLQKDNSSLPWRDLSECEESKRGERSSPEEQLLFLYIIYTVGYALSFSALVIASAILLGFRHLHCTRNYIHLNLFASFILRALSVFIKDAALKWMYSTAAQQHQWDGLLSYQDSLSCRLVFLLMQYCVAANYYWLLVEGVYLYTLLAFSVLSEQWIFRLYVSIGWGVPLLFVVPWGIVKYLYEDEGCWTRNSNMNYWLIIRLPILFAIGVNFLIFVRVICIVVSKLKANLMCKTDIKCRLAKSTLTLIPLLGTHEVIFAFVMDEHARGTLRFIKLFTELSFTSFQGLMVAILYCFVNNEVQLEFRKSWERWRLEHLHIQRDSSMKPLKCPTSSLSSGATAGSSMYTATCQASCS
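Using stably transfected HEK293 (constitutively active GLP-1R, cAMP-luciferase reporter), compounds were incubated 24 hr and luciferase measured by luminescence.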
BRCA1 expr act = qHTS Assay to Identify Small Molecule Activators of BRCA1 Expression | AID 624202, 2012 | Potency, µM (highest dose often 46.1 µM), usual class: activators | MCF7-BRCA1-FFLuc reporter, luminescence, 48 h; response scale: scaled: vehicle 0%, 10 µM genistein 100% | 1.1% of 380,000 active; further: nearly all actives have a fitted effect of over 80% in size
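Luminescence from a BRCA1-driven firefly luciferase in MCF7 cells was read after 48 h compound exposure at 37 C. Data normalized against DMSO and a 10microM genistein activation control, then curve-fitted across the titration.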
GLP1R ag = qHTS of GLP-1 Receptor Agonists | HEK293 GLP-1R CRE-luciferase, luminescence, 4-6 h; cells express a hypersensitive GLP-1R form | Potency, µM (series often up to 45.6 µM), usual class: activators | 0.007% of 380,000 active | AID 624172, 2012
Hits are given with their value; - = inactive; ? = inconclusive; . = no result shown; [ ] = another dose, or the depositor's remark. Rows were chosen to be rich in hits. Some 2.8% of all compounds tested hit in one or more screens of this group. The call rests on the fitted dose curve; in most records, active means well fitted curve in the direction sought with a large enough effect; inconclusive means small, poorly fitted or top-dose-only effect, or another doubt; inactive means no such curve, though single readings can be large; an effect the other way counts as inactive or inconclusive.

SMILES | Mito fusion yeast | HEK293 tox | GLP-1R inv ag | BRCA1 expr act | GLP1R ag
S=C1NC2=C(CCC/C2=C\c2ccccc2)C(c2ccccc2)N1 (configuration not stated) | - | - | - | - | -
Clc1ccc(-c2noc(CN3CCCC3)n2)cc1 | - | - | - | 12.6µM | -
Cc1ccc(S(=O)(=O)N2CCN(C(=O)c3cc(=O)[nH]c4ccccc34)CC2)c(C)c1 | - | - | - | - | -
Cc1ccc(-c2csc(NC(=O)c3ccc(Br)cc3)c2C(=O)O)cc1 | - | - | - | 2µM | -
Cc1ccc(C2=CC(=O)C[C@H](c3ccc4c(c3)OCO4)C2)cc1 | 3.98µM | - | ? | - | -
O=C(CSc1ncccn1)NC(=O)Nc1ccc2c(c1)OCCO2 | - | - | - | 12.6µM | -
CCOC(=O)CSc1cccc2cccnc12 | - | 3.5µM | ? | - | -
CCC(O)c1cnc(OCc2ccccc2)nc1OCc1ccccc1 (configuration not stated) | . | - | 10µM | - | -
CCc1cc(Cn2nc(-c3ccccc3)cc2C(=O)NCc2ccccc2OC)on1 | - | - | 11µM | - | -
Nc1nc2c(ncn2[C@@H]2O[C@H](CNCC3=Cc4cc(O)ccc4OC3)[C@@H](O)[C@H]2O)c(=O)[nH]1 | . | - | - | - | -
O=C(CSc1nnc(SCc2cccc3ccccc23)s1)N/N=C/c1c[nH]c2ccccc12 | - | - | 5.62µM | - | -
CCCCCNc1ncnc2c(C)[nH]nc12 | . | - | - | - | -
COc1cc(C(=S)N2CCCC2)ccc1OCc1ccc(C)cc1 | - | - | - | 11µM | -
O=C(O)Cn1cc(C(=O)C2CC2)c2ccccc21 | - | - | - | - | -
CC1(C)SC2c3ccccc3C(=O)N2[C@@H]1C(=O)NCCCN1CCOCC1 (some centres not stated) | - | - | - | - | -
CC(=Nc1ccc(O)cc1)c1sc2ccccc2c1O | - | - | ? | - | -
CCc1cccc(CC)c1N(COC)C(=O)Cn1c(C)nc2ccccc21 | . | - | 2.2µM | . | .
NNC(=O)CN1C(c2ccc(Cl)cc2)=Nc2ccc(Br)cc2C1c1ccccc1 (configuration not stated) | - | - | ? | - | -
CC(C)NC(=O)CSc1nc(-c2ccccc2)cs1 | - | - | - | 10µM | -
CN1C(=O)N(C)C2(c3ccccc3)N(C(C)(C)C)C(=O)NC12c1ccccc1 (configuration not stated) | - | - | - | - | -
CCOC(=O)Nc1ccc2c(c1)N(CCCN(C)C)c1ccccc1CC2 | - | - | 12.6µM | - | -
COc1cc(/C=C/C(=O)OCC(=O)NCC2CCCCC2)ccc1O | - | - | - | - | -
CCC1CCCCN1S(=O)(=O)c1cc(C(=O)Nc2ccc(C)c(F)c2)ccc1F (configuration not stated) | . | - | 10µM | . | .
CN1CCN(c2nc(-c3ccc(C(C)(C)C)cc3)nc3ccccc23)CC1 | - | - | 8.9µM | - | -
C=CCN1CCc2c(cc(O)c(O)c2Br)[C@@H](c2ccccc2)C1 | 16µM | - | - | - | -
SMILES | Mito fusion yeast | HEK293 tox | GLP-1R inv ag | BRCA1 expr act | GLP1R ag
O=C(CC12CC3CC(CC(Br)(C3)C1)C2)OCCN1CCCCC1 | - | - | - | - | -
Cc1cc(C)n(CC(O)COc2ccc(Cl)cc2Cl)n1 (configuration not stated) | - | - | ? | 11.2µM | -
COC(=O)CSc1nc2c(cnn2-c2ccc(Cl)cc2)c(=O)[nH]1 | - | - | - | - | -
CCOC(=O)c1c2c(n(-c3ccc(OC)cc3)c1C)C(=O)C(=O)c1ccccc1-2 | . | 3.2µM | ? | - | -
CC(C)(C)c1ccc(OCCC(=O)OCC(=O)Nc2cccnc2Cl)cc1 | - | - | - | - | -
CCCCCCC(C)n1[nH]c(=O)c2c(C)cc(C)nc21 (configuration not stated) | - | - | 10µM | - | -
Cc1ccc(C(=O)Nc2ncc3c(Cl)cccc3n2)cc1 | - | - | 7.1µM | - | -
Fc1ccc(C(c2nnnn2CCc2ccccc2)N2CCCc3ccccc32)cc1 (configuration not stated) | - | - | 2.8µM | - | -
NC(=O)c1cc(Cl)ccc1OCC(=O)Nc1ccc2c(c1)OCO2 | - | - | - | ? | -
O=C(Cc1ccc(F)cc1)Nc1nccs1 | - | - | - | - | -
C=CC(COCc1ccccc1)N(Cc1ccc(OC)cc1)S(=O)(=O)c1ccccc1Br (configuration not stated) | - | - | ? | - | -
CCCn1cnc2cc(NCc3ccc(Br)cc3)ccc21 | - | - | - | - | ?
O=C1c2ccccc2CN1C(CO)c1ccccc1 (configuration not stated) | - | - | - | - | -
COc1cc(CNCCO)ccc1OCCc1ccccc1 | - | - | 1µM | - | -
Fc1ccc(-[n+]2nc(Nc3ccccc3)sc2-c2c3ccccc3cc3ccccc23)cc1 | - | ? | 11.2µM | - | -
O=[N+]([O-])c1cccc(CNc2ccc3c(c2)CCC3)c1 | 14.1µM | - | ? | - | ?
O=C(NCc1ccccn1)c1ccc(S(=O)(=O)Nc2ccccc2F)cc1 | - | - | - | - | -
Cc1ccc(NC(=O)c2ccc(Cl)c(S(=O)(=O)N3CCCCCC3)c2)nc1 | - | - | 7.08µM | - | -
CC(=C/c1ccccc1)/C=N/NC(=O)c1nnn(-c2nonc2N)c1CN1CCC(C)CC1 | - | - | 4µM | - | -
Cc1ccc(N/N=C/c2ccc3c(c2)OCCO3)cc1Cl | - | - | ? | 3.2µM | -
CC(=O)Nc1ccc(NC(=O)/C=C/c2ccc(Cl)cc2)cc1 | - | -[7.66 µM] | -[7.66 µM] | - | -
CC1=CC(C)(C)NC(=S)N1C(C)c1ccccc1 (configuration not stated) | - | 10µM | ? | - | -
Cc1ccc(CNC(=O)c2ccc(Cl)c(S(=O)(=O)N3CCCCC3)c2)cc1 | - | - | 10µM | - | -
COc1cccc2cc(CC(=O)c3ccc(C)cc3C)c(=O)oc12 | - | - | ? | 11.2µM | -
COCCN=C1NC(=O)C(CC(=O)Nc2cccc(Cl)c2C)S1 (configuration not stated) | - | -[7.66 µM] | -[7.66 µM] | - | -
SMILES | Mito fusion yeast | HEK293 tox | GLP-1R inv ag | BRCA1 expr act | GLP1R ag
CC(C)CC(c1nnnn1CC1CCCO1)N1CCN(c2cccc(Cl)c2)CC1 (configuration not stated) | - | - | - | - | -
O=C(c1cc([N+](=O)[O-])ccc1N1CCOCC1)N1CCCCC1 | - | - | - | - | -
Cc1ccc(CNc2ccc3c(c2)ncn3C(C)C)cc1 | - | - | - | 5µM | ?
C=CCNc1nc(Nc2ccccc2F)nc(OCC)n1 | - | - | - | 10µM | -
O=C(c1nc(SCc2ccc([N+](=O)[O-])cc2)n2ccccc12)C(F)(F)F | - | - | - | - | -
CCOC(=O)c1ccc(Nc2nc3nonc3nc2Nc2cccc(C)c2C)cc1 | . | ? | 2.8µM | . | .
